Bioassay records deposited in PubChem by National Center for Advancing Translational Sciences (NCATS).
Pf Dd2 growth: qHTS Primary assay for Inhibitors of Plasmodium falciparum Dd2 growth in vitro; P. falciparum Dd2 growth, SYBR Green, 72 h; Potency, µM (series often up to 28.9 µM), inactives show at the highest dose activity, negative = inhibition, hits mostly inhibitors; 4.3% of 120,000 active; AID 1347417, 2020; active = well fitted inhibition curve with a large enough effect;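 note: plate controls were DMSO vehicle for no effect and reference drug for full effect; nearly all actives have a fitted effect of over 65% in size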
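Readout: SYBR Green fluorescence, 485 nm excitation, 535 nm emission, after ~16 h lysis at 37C. Before that, Dd2-infected red cells (2.5% hematocrit) grew 72 h with compound, 29 uM top final concentration.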
Numbers without * were called inactive; i = inactive; [ ] = another dose, or the depositor's remark. Shown is part of a subset that was picked to be rich in hits. Potency is the fitted concentration of half-maximal effect.

SMILES | Pf Dd2 growth
COc1ccc(NC(=O)c2ccc(-c3nnc4ccc(NC(=O)C5CCC5)cn34)cc2)cc1 | 1µM*
COc1cccc([S+](=O)([O-])N2CCc3nc(C4CC4)nc(-c4ccc(Cl)cc4)c3CC2)c1 | 13µM*
Cc1noc2ccc(-c3ccccc3OCc3ccccc3)nc12 | -20%[44.1 µM]
COc1ccc(N(Cc2cccs2)C(=O)COc2cccc(Cl)c2)cc1 | -8%
CC(C)(C)c1ccc(-c2cc(C[C@H]3CNCC[C@H]3CC(=O)N3CCC(Cc4ccccc4)CC3)no2)cc1 | i
O=S(=O)(c1cc(F)cc(F)c1)N1CCCC(Cn2c(C3CC3)nc3cccnc32)C1 (stereo not given) | i
CC(C)c1cccc(NC(=O)CN2C(=O)NC3(CCCCC3)C2=O)c1 | i
COc1ccc(-c2cc(C(C)=O)c(C)n2CCC(=O)NCc2ccccc2OC)cc1 | -13%
COC(=O)CNC(=O)C1c2ccccc2C(=O)N(Cc2ccccc2)C12CCCC2 (stereo not given) | -4%
COc1ccc(CSc2nc3ccncc3n2CC(=O)Nc2ccc(C)c(F)c2)cc1 | i
COc1ccc(O[C@H]2COCCN(C(=O)N3CCOCC3)C2)cc1 | -8%[44.1 µM]
CNC(=O)CCn1ncc2cc(OCc3ccccc3-c3ccsc3)ccc21 | 6.3µM*
Cc1ncsc1CN1CCc2nc(N3CCN(C)CC3)sc2C1 | i
O=[S+]([O-])(c1ccccc1)N1CCC2(CC(c3cccc(C(F)(F)F)c3)=NO2)C1 (stereo not given) | -23%
CN(C(=O)c1ccc2nc(-c3ccc(F)cc3)cn2c1)C1CCOCC1 | -6%
CCC(=O)N1CCc2cc(Br)cc(S(=O)(=O)N3CCC(C(=O)N(CC)CC)CC3)c21 | 10µM*
CN(Cc1ccccc1C(F)(F)F)Cc1cccn1C | 16%[44.1 µM]
O=C(c1ccc2ncccc2c1)N1CCC(N2CC3CC(C2)[C@H]2CCCC(=O)N2C3)CC1 (stereo not given in full) | -3%
N#Cc1nc(-c2ccc(COc3ccccc3)o2)oc1N1CCCCC1 | 59%[0.594 µM]
O=C(Cn1cccc1-c1nc(-c2ccc(F)cc2)no1)Nc1ccccc1F | -5%
CS(=O)(=O)N1CC2(CCCN2Cc2ccc(Cl)cc2)Cc2ccccc21 (stereo not given) | -20%
O=C(C[C@H]1NC(=O)c2ccccc2NC1=O)Nc1ncn[nH]1 | -6%
O=C(c1cc(C2CC2)[nH]n1)N1CCC2(CC1)NC(=O)N(c1cccc(F)c1)N2 | 25%
CN(Cc1cccn1C)CC1CCCCC1 | -12%[44.1 µM]
COc1ccc(CC(=O)Nc2ccc3ncnc(N4CCCCC4)c3c2)c(Cl)c1 | -22%
SMILES | Pf Dd2 growth
Cc1cnc(C2CCOCC2)n1CC1CCN(S(=O)(=O)c2cccnc2)CC1 | -18%
O=C(O)CCn1ncc2cc(OCc3ccc(-c4cccc(CO)c4)cc3)ccc21 | i
CCCc1noc(-c2cccn3c(CNC(=O)c4ccccc4Cl)nnc23)n1 | i
C=CCOC(=O)Nc1nc2c(s1)C[C@@H]1[C@](C)(CO)[C@H](O)CC[C@@]1(C)[C@@H]2CC(=O)NCCN1CCOCC1 | 8%
Cc1nc(C)c(C(=O)N2CCCCCCNC(=O)[C@@H]3C[C@@H](c4nc(C(C)C)no4)C[C@@H]32)s1 | i
NC(=O)[C@@H]1CCCN1CC[C@H]1CN(S(=O)(=O)c2ccccc2)CC[C@H]1CC(=O)O | 17%[44.1 µM]
COc1cc(C2c3c(oc4ccc(C)cc4c3=O)C(=O)N2Cc2ccccc2)ccc1O (stereo not given) | -23%
O=C(Cc1ccc(Cl)cc1)N1CCN(c2nnc3ccccn23)CC1 | i
COc1ccc2cc1Nc1ccc(cc1)C[C@H](NCC1CC1)C(=O)N(C)[C@@H](C(=O)Nc1ccccc1)C2 | 4µM*
COc1ccc(C2Cn3nnc(-c4noc(CCc5cccc(OC)c5)n4)c3CO2)cc1 (stereo not given) | -18%
Cc1noc(-c2cccc(OC3CN(C(=O)NCc4ccc(F)cc4)C3)c2)n1 | -11%[5.79 µM]
Cc1ccccc1[C@H]1[C@@H](C(=O)NCCn2ccnc2)C[C@@](C)(C(=O)O)N1C | -2%
CC(C)(C)NC(=O)N1CCCC1c1noc(COc2ccc(F)cc2)n1 (stereo not given) | -23%
CCOCCn1c(=O)[nH]c2cc(C(=O)NCCc3scnc3C)ccc21 | 1%
CC(C)NC(=O)[C@@H]1C[C@H](N)CN1C(=O)c1ccccc1-c1ncc[nH]1 | 2%
Fc1ccc(OCC2CCCN(c3ccc(Cn4ccnc4)cn3)C2)cc1 (stereo not given) | 11µM*
O=C(Cn1c(-c2cccs2)cc2ccccc21)N1CCN(c2ccc(Cl)cc2)CC1 | 8%
Cc1cc(C)c(NS(=O)(=O)c2ccc3c(c2)CC(C)N3C(=O)C2CCC2)c(C)c1 (stereo not given) | 19%
O=C(c1cnccn1)N1CCc2c(n(Cc3ccccc3)n(-c3ccccc3)c2=O)C1 | -16%[44.1 µM]
CCOc1cc(C2c3c(oc4cc(C)cc(C)c4c3=O)C(=O)N2CCO)ccc1O (stereo not given) | 19%
CN(C)c1nc(-c2ccncc2)nc2c1CCN(C(=O)c1cc(=O)[nH]c(=O)[nH]1)C2 | -10%
Clc1ccccc1C1Cn2cnc(-c3nc(-c4ccncc4)no3)c2CO1 (stereo not given) | 5.6µM*
COc1ccc(Nc2cc3c(cn2)CN(C)CCN3C)cc1OC | i
COCCCNC(=O)c1cnn(-c2ccc(F)cc2F)c1C1CCNCC1 | -3%
COc1cccc(Cn2c(Cc3c[nH]c4ccccc34)n[nH]c2=O)c1 | -8%
SMILES | Pf Dd2 growth
Cc1ccccc1OCc1ccc(-c2nc(C#N)c(NCc3cccnc3)o2)o1 | -24%
COc1ccc(Cn2c(SCc3ccc(C(=O)NCCc4ccccc4)cc3)nc3cccnc32)cc1 | 13µM*
CC(C)N1CCN(C(=O)c2cc3c(n2C)CCN(Cc2ccc(F)cc2)C3)CC1 | i
CCN(CC)C(=O)c1sc2c(c1C)c(=O)n(CCc1ccccc1)c(=O)n2Cc1ccc(C)cc1 | 11µM*
CCCCCC(=O)N[C@H]1C[C@@H](Cc2cc(COC(=O)CCCCC)on2)C1(C)C | -6%[44.1 µM]
Cc1ccc(-c2ncc(NC(=O)c3ccccc3C(F)(F)F)cn2)cc1 | i
Cc1ccc(-n2ncc(C(=O)N3CCCCC3)c2C2CCN(C(=O)OC(C)(C)C)CC2)cc1C | -5%
CCN1C(=O)c2ccccc2Sc2ccc(NC(=O)c3ccc(Cl)cc3)cc21 | i
CCCC(=O)N1CCC2(CC1)SCC(=O)N2c1ccc(Cl)cc1 | -4%
COc1ccc(C2Cn3nnc(-c4nc(-c5ccc(F)cc5)no4)c3CO2)cc1 (stereo not given) | i
CC(=O)Nc1ccc(CN2CCC3(CC2)CC(c2cccc(C(F)(F)F)c2)=NO3)cc1 | 10µM*
O=C(NCC(c1cccnc1)N1CCCCC1)c1cn2c(n1)CNCC2 (stereo not given) | 9%
COc1ccc(-c2nn(-c3ccccc3)cc2CN2CCN(C)CC2)c(F)c1 | 10µM*
CN1CC(=O)N(c2ccccc2)Cc2c(NCc3ccc(F)cc3)ncnc21 | -15%
CCN(CC)c1cc(C)c2cc(NC(=O)/C=C/c3ccccc3Cl)ccc2n1 | 10µM*
COc1ccc(OCc2nc(C)c(CCO)c(=O)n2CC(=O)Nc2ccc(OC)c(OC)c2)cc1 | -8%
CC(C)CCN1C[C@@H](NC(=O)c2cccnc2)C[C@H]1CO | i
COc1ccccc1-c1nnc([C@H]2CCN(C3CCN(C)CC3)C2)o1 | i
FC(F)(F)CN1C2CCC1CN(c1ccccn1)C2 | 9%[44.1 µM]
